The full data set covers some 8,800 targets. This sample favours those with a hit. About 0.5% of all pairs of compound and target were hits. Unmarked numbers belong to inactive results.
Tests used:
Experiment in all cases: log2 fold change, soluble protein after heating vs DMSO (PISA); higher = thermal stabilisation; K562 lysate, 10 uM; active = over 0.2 and 3.5 SD of the protein, either way, in both replicates (recomputed)
erlotinib = compound: C#Cc1cccc(Nc2ncnc3cc(OCCOC)c(OCCOC)cc23)c1 [erlotinib]
Procedure, shortened: (§1)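 A 30 min treatment with 10 μM compound was applied to crude K562 extract at 1 mg/mL protein in PBS pH 7.4 with 1 mM MgCl2. Heating for 3 min spanned 48°C-58°C, after which aliquots were pooled, adjusted to 0.5% NP-40 at 4°C and spun at 21,000xg for 90 min. TMTpro 16plex LC-MS/MS of the supernatant, with channel sums equalised, gave values recorded as log-two fold change in thermal stability against solvent controls, from duplicates.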

[1] = compound: C/C(=N\NC(=O)C1=CC(=CC=C1)S(=O)(=O)N2CCOCC2)/C3=C(C=CC(=C3)Cl)O
Procedure, shortened: as §1

[2] = compound: C1=CC(=CC=C1C2=NC3=C(N2)C=C(C=C3)C(=O)N)OC4=CC=C(C=C4)Cl
Procedure, shortened: as §1

[3] = compound: C1=CC2=C(C=CC(=C2)/C=C\3/C(=O)NC(=NCC4=CC=CS4)S3)N=C1
Procedure, shortened: as §1

[4] = compound: C1=CC2=NC=CN=C2C=C1/C=C/3\C(=O)NC(=O)S3
Procedure, shortened: as §1

[5] = compound: C1=CC=C(C=C1)C2=NC(=C(N2)C3=CC=NC=C3)C4=CC(=C(C=C4)Cl)O
Procedure, shortened: as §1

[6] = compound: C1=CC=C2C(=C1)C3=NNC4=CC=CC(=C43)C2=O
Procedure, shortened: as §1

[7] = compound: C1CCN(C1)C(=O)NC2=CC=CC(=C2)NC3=NC=C(C(=N3)NCCC4=CN=CN4)Br
Procedure, shortened: as §1

[8] = compound: C1CN(CCC1(CC2=CC=C(C=C2)Cl)N)C3=NC=NC4=C3C=CN4
Procedure, shortened: as §1

IRAK-1-4 Inhibitor I = compound: C1COCCN1CCN2C3=CC=CC=C3N=C2NC(=O)C4=CC(=CC=C4)[N+](=O)[O-] [IRAK-1-4 Inhibitor I]
Procedure, shortened: as §1

ibrutinib = compound: C=CC(=O)N1CCC[C@@H](n2nc(-c3ccc(Oc4ccccc4)cc3)c3c(N)ncnc32)C1 [ibrutinib]
Procedure, shortened: as §1

[9] = compound: CC(=O)c1cnc2ccc(-c3cc(Cl)c(O)c(Cl)c3)nc2c1N[C@H]1CC[C@H](CN(C)C)CC1
Procedure, shortened: as §1

ralimetinib = compound: CC(C)(C)Cn1c(N)nc2ccc(-c3[nH]c(C(C)(C)C)nc3-c3ccc(F)cc3)nc21 [ralimetinib]
Procedure, shortened: as §1

[10] = compound: CC(C)(O)CC(=O)NCCn1ccc2ncnc(Nc3ccc(Oc4cccc(C(F)(F)F)c4)c(Cl)c3)c21
Procedure, shortened: as §1

[11] = compound: CC(C)C1=C2N=C(C=C(N2N=C1)NCC3=CC=CC=C3)NCCCCCCN
Procedure, shortened: as §1

[12] = compound: CC1=C(C(CC(=O)N1)C2=CC=C(C=C2)C(F)(F)F)C(=O)NC3=C(C=C4C(=C3)C=NN4)F
Procedure, shortened: as §1

[13] = compound: CC1=C(C2=C(C=C1)C(=O)C3=CC=CC=C3N2CCCN)C
Procedure, shortened: as §1

[14] = compound: CC1=C(C=C(C=C1)NC(=O)C2=CC(=CC=C2)C(C)(C)C#N)NC3=CC4=C(C=C3)N=CN(C4=O)C
Procedure, shortened: as §1

[15] = compound: CC1=C(C=C(C=C1)NC(=O)C2=CC(=CC=C2)N(C)C)NC(=O)C3=CC=C(C=C3)O
Procedure, shortened: as §1

[16] = compound: CC1=CC=C(C=C1)SC2=C3C=C(SC3=CN=C2)C(=O)N
Procedure, shortened: as §1

UniProt O43615, sequence (O43615 whole entry, looked up): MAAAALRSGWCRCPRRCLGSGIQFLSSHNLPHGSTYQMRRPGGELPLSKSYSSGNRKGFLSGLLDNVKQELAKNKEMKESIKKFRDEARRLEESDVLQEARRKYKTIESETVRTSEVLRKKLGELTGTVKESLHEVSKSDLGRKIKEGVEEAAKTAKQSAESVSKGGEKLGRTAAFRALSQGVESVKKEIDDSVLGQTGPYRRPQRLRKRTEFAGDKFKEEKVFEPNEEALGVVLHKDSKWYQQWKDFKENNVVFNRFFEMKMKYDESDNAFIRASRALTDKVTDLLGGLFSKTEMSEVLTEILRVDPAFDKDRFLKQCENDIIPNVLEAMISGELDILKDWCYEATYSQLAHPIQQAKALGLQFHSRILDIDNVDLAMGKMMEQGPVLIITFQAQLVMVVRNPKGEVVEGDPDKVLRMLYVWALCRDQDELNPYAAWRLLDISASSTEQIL
UniProt P10646, sequence (P10646 whole entry, looked up): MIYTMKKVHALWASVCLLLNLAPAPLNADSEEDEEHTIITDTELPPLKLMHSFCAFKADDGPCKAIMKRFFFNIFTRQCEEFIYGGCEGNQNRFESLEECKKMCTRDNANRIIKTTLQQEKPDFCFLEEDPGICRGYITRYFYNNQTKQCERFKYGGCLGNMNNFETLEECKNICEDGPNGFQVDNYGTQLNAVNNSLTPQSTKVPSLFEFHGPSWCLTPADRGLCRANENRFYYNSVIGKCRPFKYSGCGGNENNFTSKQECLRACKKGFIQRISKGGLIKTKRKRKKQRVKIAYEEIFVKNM
UniProt Q9UNY4, sequence (Q9UNY4 whole entry, looked up): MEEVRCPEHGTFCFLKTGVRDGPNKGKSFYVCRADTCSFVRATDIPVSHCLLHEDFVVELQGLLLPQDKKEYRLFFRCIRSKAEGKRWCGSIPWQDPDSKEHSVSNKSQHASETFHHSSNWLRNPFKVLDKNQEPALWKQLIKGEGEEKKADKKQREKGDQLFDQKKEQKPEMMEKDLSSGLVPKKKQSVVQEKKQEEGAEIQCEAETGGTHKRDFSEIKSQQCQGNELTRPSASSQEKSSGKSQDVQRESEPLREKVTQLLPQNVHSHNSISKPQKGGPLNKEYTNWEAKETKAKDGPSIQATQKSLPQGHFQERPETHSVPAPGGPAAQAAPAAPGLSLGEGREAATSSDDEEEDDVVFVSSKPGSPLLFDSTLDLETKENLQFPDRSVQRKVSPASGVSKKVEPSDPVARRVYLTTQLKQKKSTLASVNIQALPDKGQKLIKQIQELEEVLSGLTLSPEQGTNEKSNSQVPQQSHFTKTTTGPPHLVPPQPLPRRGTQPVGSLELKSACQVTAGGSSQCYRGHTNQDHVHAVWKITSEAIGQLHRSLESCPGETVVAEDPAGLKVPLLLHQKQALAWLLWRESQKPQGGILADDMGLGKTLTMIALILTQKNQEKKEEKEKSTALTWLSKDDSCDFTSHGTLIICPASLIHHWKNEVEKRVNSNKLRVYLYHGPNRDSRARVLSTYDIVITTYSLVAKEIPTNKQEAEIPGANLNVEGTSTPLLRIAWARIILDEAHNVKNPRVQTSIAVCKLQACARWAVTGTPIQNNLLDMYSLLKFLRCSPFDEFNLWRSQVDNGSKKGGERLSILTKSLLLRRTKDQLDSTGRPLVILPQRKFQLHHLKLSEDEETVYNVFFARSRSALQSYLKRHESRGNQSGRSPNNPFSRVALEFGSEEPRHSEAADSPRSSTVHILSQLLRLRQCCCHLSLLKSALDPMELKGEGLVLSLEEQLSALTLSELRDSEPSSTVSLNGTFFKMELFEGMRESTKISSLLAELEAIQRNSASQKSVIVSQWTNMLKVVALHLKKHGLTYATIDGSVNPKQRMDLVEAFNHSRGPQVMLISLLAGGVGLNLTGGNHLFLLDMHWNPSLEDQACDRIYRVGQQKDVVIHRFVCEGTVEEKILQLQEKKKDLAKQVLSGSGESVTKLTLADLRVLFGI
UniProt P68371, sequence (P68371 whole entry, looked up): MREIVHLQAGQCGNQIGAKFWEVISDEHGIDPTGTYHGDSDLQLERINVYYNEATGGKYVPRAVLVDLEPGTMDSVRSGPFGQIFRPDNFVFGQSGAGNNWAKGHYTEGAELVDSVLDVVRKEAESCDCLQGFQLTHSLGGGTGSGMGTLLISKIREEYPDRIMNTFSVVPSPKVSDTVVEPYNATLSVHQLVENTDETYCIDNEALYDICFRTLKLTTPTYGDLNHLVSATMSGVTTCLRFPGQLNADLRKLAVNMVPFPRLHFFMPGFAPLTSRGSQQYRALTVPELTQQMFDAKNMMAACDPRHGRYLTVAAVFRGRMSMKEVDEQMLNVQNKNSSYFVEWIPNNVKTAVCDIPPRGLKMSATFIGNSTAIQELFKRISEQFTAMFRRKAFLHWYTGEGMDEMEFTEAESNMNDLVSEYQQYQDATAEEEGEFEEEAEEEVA
UniProt Q9BZL1, sequence (Q9BZL1 whole entry, looked up): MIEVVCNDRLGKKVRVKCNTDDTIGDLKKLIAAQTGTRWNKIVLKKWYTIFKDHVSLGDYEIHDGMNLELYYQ
UniProt Q9UPU7, sequence (Q9UPU7 whole entry, looked up): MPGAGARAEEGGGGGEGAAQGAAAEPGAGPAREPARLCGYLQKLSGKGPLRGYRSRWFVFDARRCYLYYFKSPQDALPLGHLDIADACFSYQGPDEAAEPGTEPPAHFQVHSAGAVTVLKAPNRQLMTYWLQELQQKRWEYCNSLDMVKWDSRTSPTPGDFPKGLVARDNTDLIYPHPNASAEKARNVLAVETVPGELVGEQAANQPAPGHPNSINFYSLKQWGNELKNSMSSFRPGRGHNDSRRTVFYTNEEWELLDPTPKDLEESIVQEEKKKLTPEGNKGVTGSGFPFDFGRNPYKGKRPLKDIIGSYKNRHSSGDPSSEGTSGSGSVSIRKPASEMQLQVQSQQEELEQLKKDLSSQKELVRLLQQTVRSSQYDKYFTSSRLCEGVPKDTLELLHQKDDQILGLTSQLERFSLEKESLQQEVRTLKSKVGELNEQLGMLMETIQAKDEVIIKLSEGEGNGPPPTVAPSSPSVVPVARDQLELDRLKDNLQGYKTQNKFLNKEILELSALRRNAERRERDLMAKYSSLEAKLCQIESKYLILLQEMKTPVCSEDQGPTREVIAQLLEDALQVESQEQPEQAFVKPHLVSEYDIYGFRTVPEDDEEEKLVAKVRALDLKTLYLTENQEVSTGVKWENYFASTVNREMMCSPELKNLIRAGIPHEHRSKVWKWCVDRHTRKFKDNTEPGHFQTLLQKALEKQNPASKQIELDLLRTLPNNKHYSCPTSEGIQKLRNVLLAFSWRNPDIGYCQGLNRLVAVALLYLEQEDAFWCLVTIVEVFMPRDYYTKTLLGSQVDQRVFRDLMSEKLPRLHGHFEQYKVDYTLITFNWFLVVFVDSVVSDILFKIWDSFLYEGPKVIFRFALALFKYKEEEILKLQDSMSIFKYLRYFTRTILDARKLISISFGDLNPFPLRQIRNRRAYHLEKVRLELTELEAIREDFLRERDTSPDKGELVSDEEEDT
UniProt Q5TEJ8, sequence (Q5TEJ8 whole entry, looked up): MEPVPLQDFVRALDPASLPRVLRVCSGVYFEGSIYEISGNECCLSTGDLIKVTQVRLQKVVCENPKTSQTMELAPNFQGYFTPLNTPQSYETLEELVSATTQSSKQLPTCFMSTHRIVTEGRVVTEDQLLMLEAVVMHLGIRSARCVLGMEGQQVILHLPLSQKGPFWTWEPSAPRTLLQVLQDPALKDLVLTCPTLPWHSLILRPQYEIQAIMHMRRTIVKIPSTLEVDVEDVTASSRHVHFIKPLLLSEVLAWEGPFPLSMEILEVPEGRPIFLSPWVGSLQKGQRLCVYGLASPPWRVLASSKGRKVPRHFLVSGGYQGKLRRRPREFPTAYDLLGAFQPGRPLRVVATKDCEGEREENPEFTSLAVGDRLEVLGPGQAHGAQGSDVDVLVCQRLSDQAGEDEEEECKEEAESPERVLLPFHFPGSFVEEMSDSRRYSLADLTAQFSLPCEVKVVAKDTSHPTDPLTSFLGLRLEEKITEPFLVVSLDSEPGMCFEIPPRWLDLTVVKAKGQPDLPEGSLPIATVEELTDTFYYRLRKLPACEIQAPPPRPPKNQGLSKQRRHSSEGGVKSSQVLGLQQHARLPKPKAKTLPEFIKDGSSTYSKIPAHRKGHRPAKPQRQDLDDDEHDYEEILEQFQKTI
UniProt P17480, sequence (P17480 whole entry, looked up): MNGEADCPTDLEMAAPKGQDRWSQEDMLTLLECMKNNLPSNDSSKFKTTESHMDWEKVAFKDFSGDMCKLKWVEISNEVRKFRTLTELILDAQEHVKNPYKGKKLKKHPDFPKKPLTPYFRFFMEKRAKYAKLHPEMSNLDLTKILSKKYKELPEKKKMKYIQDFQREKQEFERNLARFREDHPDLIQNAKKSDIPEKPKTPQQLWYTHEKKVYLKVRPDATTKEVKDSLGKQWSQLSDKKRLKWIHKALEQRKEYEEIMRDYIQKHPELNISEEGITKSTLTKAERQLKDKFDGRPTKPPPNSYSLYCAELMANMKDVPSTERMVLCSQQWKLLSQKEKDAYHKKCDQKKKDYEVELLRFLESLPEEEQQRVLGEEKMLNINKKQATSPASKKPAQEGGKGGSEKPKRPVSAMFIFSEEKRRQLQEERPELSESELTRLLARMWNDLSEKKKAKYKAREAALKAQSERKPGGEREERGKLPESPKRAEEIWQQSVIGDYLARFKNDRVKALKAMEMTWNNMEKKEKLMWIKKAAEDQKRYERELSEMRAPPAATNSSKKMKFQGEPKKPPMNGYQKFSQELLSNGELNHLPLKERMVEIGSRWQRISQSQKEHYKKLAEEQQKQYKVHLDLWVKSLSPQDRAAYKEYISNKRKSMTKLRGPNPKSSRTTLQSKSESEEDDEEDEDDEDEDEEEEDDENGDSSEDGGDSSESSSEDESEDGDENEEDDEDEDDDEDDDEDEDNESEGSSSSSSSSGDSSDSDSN
UniProt Q9NRX6, sequence (Q9NRX6 whole entry, looked up): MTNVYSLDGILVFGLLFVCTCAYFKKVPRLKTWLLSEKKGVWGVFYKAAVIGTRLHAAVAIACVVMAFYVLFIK

Row | Target | log2 fold change (erlotinib) | log2 fold change [1] | log2 fold change [2] | log2 fold change [3] | log2 fold change [4] | log2 fold change [5] | log2 fold change [6] | log2 fold change [7] | log2 fold change [8] | log2 fold change (IRAK-1-4 Inhibitor I) | log2 fold change (ibrutinib) | log2 fold change [9] | log2 fold change (ralimetinib) | log2 fold change [10] | log2 fold change [11] | log2 fold change [12] | log2 fold change [13] | log2 fold change [14] | log2 fold change [15] | log2 fold change [16]
1 | TIMM44 (UniProt O43615) | -0.019 | -0.02 | -0.008 | -0.019 | 0.041 | -0.012 | 0.03 | -0.019 | 0.004 | -0.011 | 0.03 | 0.005 | -0.008 | -0.076 | 0.013 | 0.066 | 0.025 | -0.035 | -0.005 | 0.015
2 | TFPI (UniProt P10646) | -0.069 | 0.093 | 0.011 | 0.089 | -0.141 | -0.02 | -0.232 | -0.096 | 0.065 | 0.003 | 0.024 | 0.035 | 0.046 | -0.003 | -0.011 | -0.042 | – | 0.021 | -0.027 | 0.073
3 | UBXN2B (UniProt Q14CS0) | -0.008 | -0.079 | 0.073 | -0.045 | -0.01 | -0.062 | 0.149 | -0.04 | -0.046 | -0.028 | 0.108 | 0.19 | 0.087 | -0.075 | 0.002 | -0.189 | -0.192 | – | 0.022 | -0.011
4 | THEMIS2 (UniProt Q5TEJ8) | -0.035 | 0.006 | 0.004 | 0.036 | 0.031 | -0.041 | -0.024 | -0.02 | 0.042 | 0.031 | 0.029 | -0.038 | 0.059 | -0.037 | -0.009 | 0.029 | -0.051 | -0.023 | -0.042 | 0.126
5 | TBC1D2B (UniProt Q9UPU7) | -0.005 | -0.028 | 0.098 | 0.03 | -0.053 | 0.042 | -0.111 | -0.031 | -0.024 | -0.075 | 0.075 | -0.017 | 0.008 | 0.003 | -0.054 | 0.058 | 0.006 | -0.03 | 0.031 | 0.025
6 | UCHL5 (UniProt Q5LJA9) | -0.052 | 0.084 | 0.005 | -0.024 | -0.032 | 0.016 | -0.045 | 0.035 | 0.006 | 0.054 | 0.009 | 0.078 | -0.007 | -0.113 | 0.044 | – | 0 | 0.012 | 0.035 | 0.01
7 | UBTF (UniProt P17480) | 0.02 | 0.015 | 0.018 | 0.03 | -0.009 | 0.002 | 0.027 | 0.009 | -0.022 | -0.024 | 0.026 | 0.025 | 0.017 | -0.002 | 0.016 | 0.046 | -0.075 | -0.022 | 0.044 | -0.002
8 | TTI1 (UniProt O43156) | -0.017 | 0.033 | -0.049 | 0.003 | -0.012 | -0.02 | -0.003 | -0.032 | -0.037 | 0.015 | 0 | 0.014 | 0.018 | -0.049 | -0.029 | 0.013 | 0.02 | 0.068 | -0.009 | 0.026
9 | TTF2 (UniProt Q9UNY4) | 0.043 | -0.003 | 0.063 | -0.001 | -0.026 | 0.042 | -0.046 | 0.039 | 0.032 | -0.006 | 0.003 | -0.121 | 0.035 | -0.006 | -0.02 | 0.037 | -0.084 | -0.058 | -0.018 | -0.115
10 | UBL5 (UniProt Q9BZL1) | 0 | 0.002 | -0.02 | 0.011 | -0.079 | 0 | 0.049 | 0.029 | 0.004 | -0.062 | 0.052 | – | -0.029 | 0.04 | -0.003 | -0.056 | 0.032 | 0.038 | 0.037 | –
11 | TMEM167B (UniProt Q9NRX6) | -0.061 | -0.016 | -0.006 | -0.042 | -0.044 | -0.002 | 0.013 | -0.056 | 0.036 | -0.014 | 0.019 | -0.02 | 0.015 | 0.001 | -0.02 | -0.058 | – | 0.021 | 0.035 | -0.033
12 | TUBB4B (UniProt P68371) | 0.008 | -0.059 | 0.019 | -0.018 | 0.005 | -0.024 | -0.011 | 0.019 | 0.03 | 0.04 | -0.012 | 0.029 | 0.026 | 0.029 | 0.02 | 0.011 | 0.022 | -0.05 | 0.035 | 0.018
13 | TPM3 isoform 2 (UniProt P06753) | -0.075 | -0.007 | -0.065 | -0.008 | 0.003 | 0.004 | 0.038 | 0.039 | -0.074 | -0.042 | 0.03 | -0.007 | -0.02 | 0.05 | -0.034 | -0.005 | -0.019 | -0.073 | 0.002 | -0.006
14 | TMEM70 (UniProt Q9BUB7) | -0.018 | -0.003 | -0.106 | 0.03 | 0.038 | -0.073 | 0.011 | 0.006 | -0.028 | 0.086 | 0.001 | -0.026 | 0.012 | -0.063 | -0.002 | -0.01 | 0.01 | 0.103 | 0.058 | 0.003
15 | TUBB6 (UniProt K7ES63) | -0.19 | 0.058 | -0.06 | 0.047 | -0.01 | -0.154 | -0.029 | -0.19 | -0.22 | 0.048 | -0.005 | 0.076 | 0.094 | -0.07 | 0.132 | -0.061 | – | -0.005 | 0.027 | -0.098
16 | UBIAD1 (UniProt Q9Y5Z9) | 0.013 | 0.16 | -0.128 | 0.092 | – | 0.249 | 0.46 (active) | 0.023 | 0.057 | -0.042 | – | -0.012 | 0.01 | 0.007 | 0.067 | -0.159 | -0.049 | 0.088 | 0.012 | 0.009
17 | TNKS (UniProt O95271) | 0.064 | -0.024 | -0.036 | -0.005 | – | 0.052 | -0.01 | -0.061 | -0.02 | -0.073 | – | 0.038 | -0.04 | 0.022 | -0.045 | -0.001 | -0.076 | 0.004 | 0.006 | 0.124

— the supplement of paper PMC10849652
